# Source: the supplement of paper PMC11417369
# The full ranking holds about 25,000 sequences; the median of “ln(normalized median fluorescence intensity)” is about 9.3, and the highest 2% start at about 10. For the sample, the highest values were picked, then their nearest neighbours and some sequences at random.
# System: PF3D7_0420300 AP2 domain 1 (GST-tagged)
# Assay: gcPBM binding intensity (ln(normalized median fluorescence intensity)); higher = stronger DNA binding
# Summary of the method: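 GST-tagged P. falciparum DNA-binding domains produced in E. coli were incubated for 1 h on an Agilent 4 × 180k array of primer-extended double-stranded 36-bp intergenic genomic probes with negative controls. Binding intensity is the highest Masliner-normalised natural-log median intensity across replicate spots of either probe orientation, with bound protein detected by Alexa488 anti-GST antibody at 488 nm.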
row,Sequence,gcPBM binding intensity (ln)
1,TATACACATAGACACACACACAAAAAAAAAAAAAAA [CACACA_site6338],9.73
2,CACATACAGACATACACACATACACATATACGCATA [CACACA_site1745],9.86
3,AAAAAAAAAAAAAACACACACATATATATATATATA [CACACA_site1891],9.55
4,ATATAATTATATTCCATACACACATATATTTAAAGG [CACACA_site2958],9.42
5,AAAACAAACAGACACACACACATATTTATATTTATA [CACACA_site7681],10.1
6,AAAAAAAAAAATATCACACACACATAAATATAAACA [CACACA_site7138],10.1
7,AATATATACATATATACACACACATATATATATATA [CACACA_site8907],9.75
8,AATATATATATATGTACACACTCCAATACATATACA [CACACA_site2682],9.42
9,ATATGACTGTTCATTTGTACGTATAATTATATACGT [XGTACX_site3372],9.33
10,AAAAAAAAAAAACACACACACACACTAGTATATAAA [CACACA_site4783],10.2
11,ATTTATAAAACAGGCACACATATAATAAATTTTATA [CACACA_site2600],9.54
12,AACAAAATAAAACACACACACAAATGTACATATATA [CACACA_site2424],10.2
13,ACTTTATATTTTGAACGTACAAAAAAAAAATTATGT [XGTACX_site5588],9.04
14,TAAATAAATAAAAAAACACACATATATATATATATA [CACACA_site4029],9.51
15,ATTAAATAAAAAAACACACACATATATACATATATA [CACACA_site3445],9.89
16,AATAGAACTATTACACGTACAGAACATGAATTAGTT [XGTACX_site7518],9.36
17,TTATAAAATAAACTTACACACATGAAATATTATATT [CACACA_site1945],9.49
18,TATATATATATATACACACACACACCCATATATATA [CACACA_site2538],10
19,TTCAAAATAAAAAATTCACACACATATATATATATA [CACACA_site8653],9.33
20,ATTTAATTTTTTTTTAAACACACATTTTTTTATTTA [CACACA_site8880],9.36
21,GTGTCAAATTTTATAACACACAAAAGGTTATATAAG [CACACA_site7839],9.28
22,TAAAAATTGAAGCACACACACAAAAGAAATACAATA [CACACA_site1113],10.2
23,CACAAAAAAAATTATACACACACACCCATATATATA [CACACA_site8255],9.99

row,Sequence,gcPBM binding intensity (ln)
1,TACACGCATAAACACACACACACACCCATATATATA [CACACA_site8114],10.4
2,ACTGTGGGAATAACCACACACACACCCACATATATA [CACACA_site3542],10
3,CATACACATAGACACACACACATATATACCTATATA [CACACA_site6644],10.1
4,GTAATACCCAAACACACACACATACCCATATATATA [CACACA_site5510],10
5,AATATTAAAATATAAACACACAAAATTCAATTATAT [CACACA_site5971],9.61
6,TAAATTAAAAAAAATACACACACACCGACACATATA [CACACA_site9084],10
7,TATATATTAAAACACACACACATATATATATATATA [CACACA_site3787],9.67
8,TTATAATCAATGAATACACACATATATTTAATTAAT [CACACA_site3613],9.47
9,GTAAGAAACAGACACACACACATATATATATATATA [CACACA_site794],9.79
10,TAATAAATAGGACACACACACATATATATATATTAT [CACACA_site4891],10.1
11,TTAACAAATAGACACACACACACACGCAAAAAAAAA [CACACA_site6387],10.2
12,GAGAAATTTATACATACACACATATAAATATTATAG [CACACA_site7819],9.6
13,TAATTTTTATTCAAGAGTACACAAAAGATAACTAAA [XGTACX_site4060],9.14
14,ACAGAAAAAAAACACACACACATAATATACATACAT [CACACA_site1932],10.2
15,ATATAATTATAAAATAAACACACATATATATTTATA [CACACA_site8039],9.48
16,ATAATACAATTTATAACACACACACTATAATACATA [CACACA_site8338],9.97
17,ATAAATAAAAACACAAAACAAAACAAAACAAAACAA [CACACA_negctrl_site1257],9.41
18,TCATTTCACAGACACACACACACAAGATATTTCCTT [CACACA_site7774],10
19,CTTGTATATAAACACACACACACTTTCTTTTTTTAA [CACACA_site8602],9.91
20,AGAAATACAAAATAAATATAAGAAACAAAATATTTA [CACACA_negctrl_site780],9.42
21,TTTAAAGTTTTATACACACACCAAAGTTATTCTAAT [CACACA_site6432],9.56
22,TATACAATATATATAACACACATATTTATATAAAAT [CACACA_site5061],9.57
23,AGAATGGTTTATAAAGGTACGTAATTTTTAATTTTA [XGTACX_site383],9.06

row,Sequence,gcPBM binding intensity (ln)
1,TAAAGGCAAACAAACACACACACATATATACCTATA [CACACA_site7078],9.91
2,TATACATACACATACACACATACACCCATACACATA [CACACA_site1746],9.93
3,AATAAATATAAATACACACCCATATATATATATATA [CACACA_site5436],9.45
4,CTAGCAAATACATACACACACACACCCATACATATA [CACACA_site3496],10.3
5,TACACGCATAGACACACACACACACGCATATAAATA [CACACA_site6446],10.3
6,ATAGAAGCTGTTGACGAAGAAAAAAAAAAAAAAAAA [CACACA_negctrl_site110],8.56
7,TATGGTAACATATGCTGTACAATATAATATGTTTAA [XGTACX_site1601],9.11
8,TGAATTCGTCAAAAGCGTACATATAATATCTTCTTG [XGTACX_site8842],9.19
9,GACATAAAATTCAAAGTGCATAAATAAAATAAACCC,9.49
10,TATTTTATTTCAAATCTTAATAATTGTAATTCTTCA [XGTACX_negctrl_site442],8.91
11,TATATATTGCCCTTCACACACACACCCATATATATA [CACACA_site2493],10.2
12,TTGTTATAGAAGCATTCACACACACCCATACATACA [CACACA_site8414],9.87
13,TATACATAGAAACACACACACATATATATATATATA [CACACA_site2248],9.79
14,GTATACATGCAAATTTTTATTTACAACCCCAAAAAG [XGTACX_negctrl_site255],9.23
15,GCCAAAAGGATATGCACACACACACCCATATATATA [CACACA_site2198],10.2
16,TATTATTCTACTATTATATTCTATATTATTTATAGT [CACACA_negctrl_site499],9.37
17,CATACAGATATATATACACACATACAGATAAATACA [CACACA_site4592],9.83
18,AAAAAAAATAGACACACACACATACACATAAATATA [CACACA_site7742],10.1
19,TATAAATAAAGACACACACACATATAAATAAATATA [CACACA_site7155],10.1
20,TGTAAATATATATATACACACACACCGAAGCAATAG [CACACA_site8960],10.1
21,AATTAATATTTAAATTGTACATGAACATTTTAATGT [XGTACX_site462],8.97
22,ATAAAATTTATATAAGCACACAAATATATATTTATA [CACACA_site9083],9.29
23,ACTTATATAAAACATTAACACACAAAGAAAAAAAAT [CACACA_site8529],9.96

row,Sequence,gcPBM binding intensity (ln)
1,CATACACCCATACATACACACATACAGATATATATA [CACACA_site5123],9.74
2,TTTAGTGTTATAAAAAGTACATAATAATTCCTTTTC [XGTACX_site3208],8.95
3,AGCACCCACCAACACACACACACACCCACCCACCGA [CACACA_site368],10.3
4,AGCACAGACGGACACACACACACACCCACAGACACA [CACACA_site4358],10.2
5,CACTAAAATAAACACACACACACACCGATATATATA [CACACA_site9379],10.3
6,CACACCCACAGACACACACACACATATATATATATA [CACACA_site363],10.2
7,AAAAAGTGATTAAAATGTACAAAATGCATAAAAGAA [XGTACX_site6625],9.6
8,TACATACATACATACACACACACATATAAATACATA [CACACA_site4626],10.2
9,CATATATTATTATATGCACACATGAAAATATACAAA [CACACA_site2795],9.49
10,TGTAGTCTGGAGAAAAGTACATAGTATCTGGTAACA [XGTACX_site4940],9.2
11,TACTTACCAAAATACACACACACACCCAATATATAA [CACACA_site1871],10.1
12,AACTAATAAAAAAAAAAAACATTAAACAGGACAAAT [XGTACX_negctrl_site287],9.78
13,CTATAATAATAAAGTGAACACACACCGATAATATAT [CACACA_site9377],9.78
14,TACATGCAAAAAATTCCACACACACCCCCACATATA [CACACA_site8329],10.2
15,TATAAATATTTATACACACACATATATTTATATATC [CACACA_site6366],9.82
16,TATACACCCGGACACACACACATATATATATATATA [CACACA_site5030],9.94
17,TATATACATATATACACACACATATATATATATATA [CACACA_site2805],9.6
18,AATAAATATATATTCACACACAAACATATATATATA [CACACA_site4023],9.71
19,CTTGTCATTGGGCACACACACATGTATAGGTTATTA [CACACA_site3058],9.7
20,GTGTATTTTGTGCGCACACACATGCAAAAAGAAATA [CACACA_site6660],9.55
